# PubChem BioAssay (NCATS)
# Several values for one entry are separate records, joined by “and”; a condition that tells them apart may be missing. Identical values can stand only once. Records with an inconclusive call do not appear. Where a call stands in place of a potency, no number is given. Some compounds were tested as several samples or in several runs, with calls that do not always agree. Activity calls are given as the source filed them. Unless noted, the call rests on the fitted dose curve; in most records, active means well fitted curve in the direction sought with a large enough effect; inconclusive means small, poorly fitted or top-dose-only effect, or another doubt; inactive means no such curve, though single readings can be large; an effect the other way counts as inactive or inconclusive.
# Assays:
# [1] = Primary qHTS for inhibitors of nuclear receptor binding SET domain protein 2 (NSD2) in an RCH-ACV wild type WT cells (2C) (AID 1645877); further: nearly all actives have a fitted effect of over 70% in size; further: potency means the concentration at half of the fitted maximal effect
# [2] = Primary qHTS for inhibitors of nuclear receptor binding SET domain protein 2 (NSD2) in an isogenic RCH-ACV NSD2 p.E1099K mutant (9B) (AID 1645876); further: nearly all actives have a fitted effect of over 70% in size; further: potency means the concentration at half of the fitted maximal effect
# [3] = NCATS anti-infectives library activity on the primary C. elegans qHTS viability assay (AID 1745855; calls by dose curve; further: potency means the concentration at half of the fitted maximal effect)
# How it was run: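 GFP read-out by 488 nm laser cytometry at day 0, 3 and 7, gated on object perimeter, area and peak intensity, scored viability of PE254-GFP-FLuc worms exposed to compound in S medium with bacterial capsules at 21 °C.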
# [4] = NCATS anti-infectives library activity on HEK293 viability as a counter-qHTS vs the C. elegans viability qHTS (AID 1745854)
# How it was run: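 Cytotoxicity counter-screen to a worm viability qHTS: CellTiter-Glo luminescence read 10 min after reagent addition. Compounds (final up to 41.7 uM, a 1:5 dilution series) incubated 24 hr at 37C with 1,500 HEK293 cells per well; digitonin control.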
# [5] = target: Rap guanine nucleotide exchange factor 3 (Homo sapiens) (UniProt O95398); assay: Confirmatory qHTS for agonist of cAMP-regulated guanine nucleotide exchange factor 3 (EPAC1) (AID 1645881);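 further: EPAC1 catalysed release of BODIPY-GDP from Rap1B seen as fluorescence loss; nearly all actives have a fitted effect of over 75% in size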
# [6] = target: Rap guanine nucleotide exchange factor 4 (Homo sapiens) (UniProt Q8WZA2); assay: Confirmatory qHTS for agonist of cAMP-regulated guanine nucleotide exchange factor 4 (EPAC2) (AID 1645884);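 further: nucleotide exchange releases bodipy-GDP from Rap1 and this lowers its fluorescence; nearly all actives have a fitted effect of over 65% in size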
# [7] = target: Rap guanine nucleotide exchange factor 4 (Homo sapiens) (UniProt Q8WZA2); assay: Confirmatory qHTS for antagonist of cAMP-regulated guanine nucleotide exchange factor 4 (EPAC2) (AID 1645885); further: nearly all actives have a fitted effect of over 25% in size; further: potency means the concentration at half of the fitted maximal effect
# [8] = target: Rap guanine nucleotide exchange factor 3 (Homo sapiens) (UniProt O95398); assay: Counterscreen qHTS for agonist of cAMP-regulated guanine nucleotide exchange factor 3 (EPAC1) (AID 1645889); further: nearly all actives have a fitted effect of over 40% in size
# How it was run: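 Measured: fluorescence of BODIPY-GDP bound to Rap1B, which falls as exchange proceeds. Conditions include 50 uM competing GDP, 5 and 30 min reads, and a later cAMP challenge for antagonist detection.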
# [9] = target: Rap guanine nucleotide exchange factor 3 (Homo sapiens) (UniProt O95398); assay: Confirmatory qHTS for antagonist of cAMP-regulated guanine nucleotide exchange factor 3 (EPAC1) (AID 1645880); further: nearly all actives have a fitted effect of over 55% in size
# How it was run: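 Released BODIPY-GDP fluoresces less than Rap1-bound BODIPY-GDP; the signal is followed at 480/540 nm at 5-min intervals over 30 min, after 5 min at room temperature. Reactions contain 100 nM EPAC1, 250 nM RAP1B-BODIPY-GDP and 50 uM GDP; results are normalized to ATA and DMSO.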
# [10] = Viability counterscreen for antagonist of constitutive androstane receptor (CAR) against the NCATS DSHEA and TCM libraries (AID 1794837);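 further: compound exposure lasted 24 h before viability reading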
# How it was run: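 HepG2-CYP2B6-hCAR cells, 2,500/well, were exposed 24 hr at 37C to substances together with 48 uM CITCO (final). Viability was read as CellTiter-Fluor fluorescence (Ex/Em 405/540 nm) after 1 hr.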
# [11] = Viability counterscreen for agonist of constitutive androstane receptor (CAR) against the NCATS DSHEA and TCM libraries (AID 1794838);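 further: HepG2 cells with CYP2B6 reporter and hCAR plus 0.75 µM PK11195 antagonist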
# How it was run: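 HepG2-CYP2B6-hCAR cells (2,500/well) treated 24 h at 37C with compounds plus 0.75 uM PK11195; viability read by CellTiter-Fluor fluorescence, Ex/Em 405/540 nm.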
# [12] = target: Nuclear receptor subfamily 1 group I member 3 (Homo sapiens) (UniProt Q14994); assay: Primary qHTS for agonist of constitutive androstane receptor (CAR) against the NCATS DSHEA and TCM libraries (AID 1794839);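 further: HepG2 cells expressing human CAR with a CYP2B6 reporter plus PK11195 antagonist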
# How it was run: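 HepG2-CYP2B6-hCAR cells, 2,500/well, attached 5 h, then dosed with 0.75 µM PK11195 (final) for 24 h at 37 °C. Luciferase luminescence read (ONE-Glo); CellTiter-Fluor viability (Ex/Em 405/540 nm) in same wells; CITCO positive control.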
# [13] = HepG2 viability counterscreen (readout 2: ATP content) against the NCATS DSHEA and TCM libraries (AID 1794840)
# How it was run: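 HepG2 cells, 1,000/well, attached ~4 h, then exposed ~24 h at 37C to substances. Protease activity read by fluorescence of 25 uM GF-AFC (Ex/Em 380/510 nm) after 30 min; ATP then by CellTiter-Glo luminescence.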
# [14] = target: Catechol O-methyltransferase (Homo sapiens) (UniProt P21964); assay: Confirmatory Screen for Target Class Profiling of Small Molecule Inhibitors of Methyltransferases (AID 1745852; calls by dose curve); conditions: MTase-Glo luminescence, SAH detection, recombinant enzyme; measured here: COMT max response; stronger effect = lower value
# [15] = target: Guanidinoacetate N-methyltransferase (Homo sapiens) (UniProt Q14353); assay: as above; conditions: MTase-Glo luminescence, SAH detection, recombinant enzyme; at 57.3 µM (top of the series)
# [16] = target: Nicotinamide N-methyltransferase (Homo sapiens) (UniProt P40261); assay: as above; conditions: MTase-Glo luminescence, SAH detection, recombinant enzyme; measured here: NNMT max response; stronger effect = lower value
# [17] = target: Phenylethanolamine N-methyltransferase (Homo sapiens) (UniProt P11086); assay: as above; conditions: MTase-Glo luminescence, SAH detection, recombinant enzyme; measured here: PNMT max response; stronger effect = lower value
# Phenylethanolamine N-methyltransferase (Homo sapiens), sequence (P11086 whole entry, looked up): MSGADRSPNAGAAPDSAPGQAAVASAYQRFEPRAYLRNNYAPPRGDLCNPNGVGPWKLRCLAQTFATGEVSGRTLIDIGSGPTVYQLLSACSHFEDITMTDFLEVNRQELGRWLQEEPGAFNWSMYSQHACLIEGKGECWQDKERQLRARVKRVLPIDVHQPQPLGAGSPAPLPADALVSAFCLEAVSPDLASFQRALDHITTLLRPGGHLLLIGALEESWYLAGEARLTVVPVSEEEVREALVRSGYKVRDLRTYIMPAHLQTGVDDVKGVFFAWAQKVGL
# Nuclear receptor subfamily 1 group I member 3 (Homo sapiens), sequence (Q14994 whole entry, looked up): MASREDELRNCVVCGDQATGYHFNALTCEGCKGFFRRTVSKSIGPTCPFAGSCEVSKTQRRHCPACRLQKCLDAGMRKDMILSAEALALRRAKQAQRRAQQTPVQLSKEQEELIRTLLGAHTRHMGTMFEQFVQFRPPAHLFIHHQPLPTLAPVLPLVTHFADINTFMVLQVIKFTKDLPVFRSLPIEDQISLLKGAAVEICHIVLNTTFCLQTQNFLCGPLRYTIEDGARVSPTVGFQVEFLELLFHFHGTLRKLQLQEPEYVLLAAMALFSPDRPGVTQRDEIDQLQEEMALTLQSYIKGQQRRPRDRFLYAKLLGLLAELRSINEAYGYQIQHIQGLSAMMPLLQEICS
# Rap guanine nucleotide exchange factor 3 (Homo sapiens), sequence (O95398 whole entry, looked up): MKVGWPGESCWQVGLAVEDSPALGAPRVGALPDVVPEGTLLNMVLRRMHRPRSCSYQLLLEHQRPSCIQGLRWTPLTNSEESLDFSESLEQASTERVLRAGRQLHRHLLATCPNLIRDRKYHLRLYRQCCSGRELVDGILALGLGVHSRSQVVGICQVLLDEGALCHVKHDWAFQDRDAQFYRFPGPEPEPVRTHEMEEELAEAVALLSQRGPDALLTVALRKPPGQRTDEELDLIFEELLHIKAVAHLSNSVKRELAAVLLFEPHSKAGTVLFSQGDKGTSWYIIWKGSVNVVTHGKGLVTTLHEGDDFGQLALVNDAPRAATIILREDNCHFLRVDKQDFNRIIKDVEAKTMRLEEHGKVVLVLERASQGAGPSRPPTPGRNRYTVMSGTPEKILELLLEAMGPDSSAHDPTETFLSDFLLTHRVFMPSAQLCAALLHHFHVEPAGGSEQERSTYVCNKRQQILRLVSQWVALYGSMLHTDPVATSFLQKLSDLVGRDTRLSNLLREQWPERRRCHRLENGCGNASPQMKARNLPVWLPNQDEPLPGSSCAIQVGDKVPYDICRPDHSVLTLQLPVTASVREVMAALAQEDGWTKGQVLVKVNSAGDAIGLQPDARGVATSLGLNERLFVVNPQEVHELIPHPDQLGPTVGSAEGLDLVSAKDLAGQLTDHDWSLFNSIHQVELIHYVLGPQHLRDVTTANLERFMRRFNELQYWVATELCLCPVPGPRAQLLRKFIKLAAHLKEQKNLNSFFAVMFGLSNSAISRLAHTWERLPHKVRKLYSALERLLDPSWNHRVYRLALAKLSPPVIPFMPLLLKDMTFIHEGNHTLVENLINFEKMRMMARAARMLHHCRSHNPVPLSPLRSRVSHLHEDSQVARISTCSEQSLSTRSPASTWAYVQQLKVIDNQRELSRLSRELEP
# Rap guanine nucleotide exchange factor 4 (Homo sapiens), sequence (Q8WZA2 whole entry, looked up): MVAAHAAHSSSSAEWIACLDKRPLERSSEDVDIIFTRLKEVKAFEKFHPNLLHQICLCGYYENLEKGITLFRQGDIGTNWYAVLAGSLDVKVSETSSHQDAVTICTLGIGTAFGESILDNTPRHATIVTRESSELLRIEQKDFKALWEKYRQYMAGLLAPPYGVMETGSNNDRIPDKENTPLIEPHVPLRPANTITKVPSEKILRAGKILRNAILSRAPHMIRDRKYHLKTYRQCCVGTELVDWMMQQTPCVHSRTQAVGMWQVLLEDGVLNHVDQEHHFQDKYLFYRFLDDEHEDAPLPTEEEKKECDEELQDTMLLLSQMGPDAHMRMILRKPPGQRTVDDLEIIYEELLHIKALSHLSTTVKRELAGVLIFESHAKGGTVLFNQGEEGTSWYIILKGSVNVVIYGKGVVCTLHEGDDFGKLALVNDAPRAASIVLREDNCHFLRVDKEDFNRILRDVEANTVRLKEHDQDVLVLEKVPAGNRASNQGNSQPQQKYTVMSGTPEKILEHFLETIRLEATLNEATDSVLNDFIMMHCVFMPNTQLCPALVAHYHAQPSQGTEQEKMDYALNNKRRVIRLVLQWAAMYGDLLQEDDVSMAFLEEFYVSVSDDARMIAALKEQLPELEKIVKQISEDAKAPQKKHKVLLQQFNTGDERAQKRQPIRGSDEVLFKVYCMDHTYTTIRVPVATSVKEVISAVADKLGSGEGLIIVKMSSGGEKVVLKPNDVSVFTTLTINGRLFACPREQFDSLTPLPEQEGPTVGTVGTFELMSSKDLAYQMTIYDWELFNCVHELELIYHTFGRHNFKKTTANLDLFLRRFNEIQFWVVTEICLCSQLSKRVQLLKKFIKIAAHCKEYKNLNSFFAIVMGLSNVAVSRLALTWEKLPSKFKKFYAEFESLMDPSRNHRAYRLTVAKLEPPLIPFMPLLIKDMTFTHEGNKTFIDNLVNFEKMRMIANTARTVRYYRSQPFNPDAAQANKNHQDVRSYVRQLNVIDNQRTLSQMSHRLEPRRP
# Nicotinamide N-methyltransferase (Homo sapiens), sequence (P40261 whole entry, looked up): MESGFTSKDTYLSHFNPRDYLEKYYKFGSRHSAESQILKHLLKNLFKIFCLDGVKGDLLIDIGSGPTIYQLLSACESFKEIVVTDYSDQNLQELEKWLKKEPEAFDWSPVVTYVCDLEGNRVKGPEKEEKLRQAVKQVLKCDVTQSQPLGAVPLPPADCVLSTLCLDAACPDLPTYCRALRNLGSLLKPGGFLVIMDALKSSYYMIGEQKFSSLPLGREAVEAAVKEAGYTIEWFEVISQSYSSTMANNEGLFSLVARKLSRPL
# Catechol O-methyltransferase (Homo sapiens), sequence (P21964 whole entry, looked up): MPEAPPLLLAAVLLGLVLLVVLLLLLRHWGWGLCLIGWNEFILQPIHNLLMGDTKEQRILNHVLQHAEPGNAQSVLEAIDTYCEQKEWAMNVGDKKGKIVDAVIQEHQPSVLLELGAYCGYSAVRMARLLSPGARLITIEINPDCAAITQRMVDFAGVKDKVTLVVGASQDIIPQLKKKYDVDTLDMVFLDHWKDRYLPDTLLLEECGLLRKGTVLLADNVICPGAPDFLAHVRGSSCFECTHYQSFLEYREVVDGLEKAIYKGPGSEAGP
structure (smiles),measurement,setting,value
CN1CCN(CCCN2c3ccccc3Sc3ccc(S(=O)(=O)N(C)C)cc32)CC1,Potency,[1],21.1 µM (active)
C[C@]12CCC(=O)C=C1CC[C@H]1[C@@H]3CC[C@](O)(C(=O)CO)[C@@]3(C)C[C@H](O)[C@@]12F,Potency,[1],0.0106 µM (active)
COc1cccc2c1C(=O)c1c(O)c3c(c(O)c1C2=O)C[C@@](O)(C(=O)CO)C[C@@H]3O[C@H]1C[C@H](N)[C@H](O)[C@H](C)O1,Potency,[2],188 nM (active) and 33.2 nM (active)
same,Potency,[1],150 nM (active) and 26.3 nM (active)
same,Potency,[3],23 µM (active)
CCN(CC)C(=O)/C(C#N)=C/c1cc(O)c(O)c([N+](=O)[O-])c1,Potency,[4],inactive
CCCCC(=O)O[C@]1(C(=O)CO)CC[C@H]2[C@@H]3CCC4=CC(=O)CC[C@]4(C)[C@H]3[C@@H](O)C[C@@]21C,Potency,[1],0.106 µM (active)
O=C(OCCOCCO)c1ccccc1Nc1cccc(C(F)(F)F)c1,Potency,[1],16.8 µM (active)
CCCCCCc1ccc(O)cc1O,Potency,[2],13.3 µM (active)
same,outcome,[5],inactive
same,Potency,[6],inactive
same,Potency,[7],39.3 µM (active)
Oc1ccc(Cl)cc1Sc1cc(Cl)ccc1O,Potency,[2],18.8 µM (active)
same,outcome,[5],inactive
same,Potency,[6],inactive
same,Potency,[7],31.2 µM (active)
same,"activity change, negative = inhibition",[7],-4.98% [at 12.7 µM] (inactive)
same,activation,[8],18.9% [at 30.8 µM] (inactive)
O=C1OC(c2ccc(O)cc2)(c2ccc(O)cc2)c2ccccc21,Potency,[9],inactive
same,outcome,[5],inactive
same,Potency,[6],inactive
same,Potency,[7],24.8 µM (active) and 27.8 µM (active)
COc1ccc(CN2CCN(C(c3ccc(F)cc3)c3ccc(F)cc3)CC2)c(OC)c1OC,Potency,[1],16.3 µM (active)
COc1cc2c(cc1OC)C(=O)C(CC1CCN(Cc3ccccc3)CC1)C2 (centres undefined),Potency,[1],21.1 µM (active)
Oc1c(I)cc(Cl)c2cccnc12,Potency,[1],8.41 µM (active)
Nc1nc2ncc(CNc3ccc(C(=O)N[C@@H](CCC(=O)O)C(=O)O)cc3)nc2c(=O)[nH]1,Potency,[2],inactive
same,Potency,[1],inactive
same,outcome,[10],inactive
same,outcome,[11],inactive
same,outcome,[12],inactive
same,outcome,[13],inactive
C[C@]12C=CC(=O)C=C1CC[C@@H]1[C@@H]2[C@@H](O)C[C@@]2(C)[C@H]1CC[C@]2(O)C(=O)CO,Potency,[1],42.2 nM (active) and 209 nM (active)
CC(=O)OCC(=O)[C@@]1(O)[C@H](C)C[C@H]2[C@@H]3CCC4=CC(=O)C=C[C@]4(C)[C@@]3(F)[C@@H](O)C[C@@]21C,Potency,[1],3.3 nM (active) and 12.9 nM (active)
C/C=C/c1ccc(OC)cc1,Potency,[2],inactive
same,Potency,[1],inactive
same,outcome,[10],inactive
same,outcome,[11],inactive
same,outcome,[12],inactive
same,outcome,[13],inactive
CCCCOc1cc(C(=O)NCCN(CC)CC)c2ccccc2n1,Potency,[1],23.7 µM (active)
CN1CCCC(CC2c3ccccc3Sc3ccccc32)C1 (centres undefined),Potency,[1],18.8 µM (active)
C[C@H]1C[C@H]2[C@@H]3CCC4=CC(=O)C=C[C@]4(C)[C@@]3(Cl)[C@@H](O)C[C@]2(C)[C@@]1(O)C(=O)CO,Potency,[1],0.0047 µM (active)
C#C[C@]1(OC(C)=O)CC[C@H]2[C@@H]3CCC4=C[C@@H](OC(C)=O)CC[C@@H]4[C@H]3CC[C@@]21C,Potency,[1],18.8 µM (active)
same,Potency,[9],inactive
same,outcome,[5],inactive
same,Potency,[6],inactive
same,Potency,[7],inactive
CC(C)C[C@H]1C(=O)N2CCC[C@H]2[C@]2(O)O[C@](NC(=O)[C@@H]3C=C4c5cccc6[nH]c(Br)c(c56)C[C@H]4N(C)C3)(C(C)C)C(=O)N12,Potency,[9],inactive
same,outcome,[5],inactive
same,Potency,[6],inactive
same,Potency,[7],inactive
same,activity,[14],7.86%
same,"activity change, negative = inhibition",[15],3.94%
same,activity,[16],-2.85%
same,activity,[17],4.08%
C[C@]12C=CC(=O)C=C1[C@@H](F)C[C@@H]1[C@@H]2[C@@H](O)C[C@@]2(C)[C@H]1CC[C@]2(O)C(=O)CO,Potency,[1],0.0422 µM (active)
CC1(C)O[C@@H]2C[C@H]3[C@@H]4C[C@H](F)C5=CC(=O)CC[C@]5(C)[C@H]4[C@@H](O)C[C@]3(C)[C@]2(C(=O)CO)O1,Potency,[1],0.0094 µM (active)
CC(=O)OCC(=O)[C@@]1(OC(C)=O)[C@@H](C)C[C@H]2[C@@H]3C[C@H](F)C4=CC(=O)C=C[C@]4(C)[C@@]3(F)[C@@H](O)C[C@@]21C,Potency,[1],0.0188 µM (active)
Nc1ccc(C(=O)O)cc1,Potency,[2],inactive
same,Potency,[1],inactive
same,outcome,[10],inactive
same,outcome,[11],inactive
same,outcome,[12],inactive
same,outcome,[13],inactive
